Measured values as given in PubChem BioAssay (NCI).
The panel holds about 83,000 compounds, 20% with a hit somewhere; the sample as a whole holds those more often.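 For each line, cells grew in 96-well plates with the test compound present at a single concentration for 48 hours.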 A number with no mark means an inactive call. Active and inactive are the calls of the source. The calls were made as follows: active = growth percent below 10; inactive = the rest.

What follows are molecules tested on SW-620 colon (assay: NCI-60 one-dose screen, 48 h (100 = growth as untreated, 0 = no growth, -100 = all killed)). Details: 10 µM.

| SMILES | growth |
| --- | --- |
| O=S(=O)(c1ccc(Cl)cc1)c1nc(-c2ccccc2)oc1S(=O)(=O)c1ccc(Cl)cc1 | 46.8% |
| O=[N+]([O-])c1ccc(-c2nc(-c3ccccc3)c(-c3ccccc3)n2-c2ccc(S(=O)(=O)Nc3ncccn3)cc2)cc1 | 51.1% |
| Cc1cc(C(F)(F)F)ccc1C(=O)Nc1sc2c(c1C#N)CCC(=O)C2 | -34.4% (active) |
| Cc1ccn2c(C(=O)c3ccccc3)cc(-c3cc(-c4ccc(N(C)C)cc4)c(C#N)c(N)n3)c2c1 | 69.7% |
| COc1ccc2ncc(C#Cc3cncc(C(=O)Nc4ccc(CN5CCN(C)CC5)c(C(F)(F)F)c4)c3)n2n1 | -72.4% (active) |
| CN1CCN(Cc2ccc(C(=O)Nc3cccc(Nc4ccc5cc(O)ccc5n4)c3)cc2C(F)(F)F)CC1 | -83.1% (active) |
| O=C(c1ccc(Cl)cc1)C1[C@H](c2ccccc2Br)[C@@H](c2ccccc2)NC12C(=O)Nc1ccc(Cl)cc12 (some centres not stated) | 8.7% (active) |
| N#Cc1c(Cl)nc(SCc2ccc(F)cc2)nc1-c1ccc(F)cc1 | 98.6% |
| CC1=N/C(=C\c2ccc(N(C)C)cc2)C(=O)N1CCc1ccc(S(N)(=O)=O)cc1 | 112% |
| CC1(C)CC[C@]2(C(=O)O)CC[C@]3(C)C(=CC[C@@H]4[C@@]5(C)C/C(=C/c6ccncc6)[C@H](O)C(C)(C)[C@@H]5CC[C@]43C)[C@@H]2C1 | 34.6% |
| Cc1ccc(/C=C/C(=O)c2ccc(NC(=O)CSc3nnc(-c4c[nH]c5ccccc45)n3-c3ccccc3)cc2)c(C)c1 | 33.2% |
| COC1=C[C@]23CCC(=O)N2CCc2cc4c(cc2[C@@H]3[C@@H]1OC(=O)CCCC(C)C)OCO4 | 63% |
| COC(=O)c1c(C(=O)OC)c2n(c1C)[C@@H]([C@@H](C)[C@H]1CC[C@H]3[C@@H]4CCC5=CC(=O)CC[C@]5(C)[C@H]4CC[C@]13C)SC2 | 34.2% |
| O=C(CNc1nc(-c2ccccc2)cs1)Nc1cccc([N+](=O)[O-])c1 | -66.7% (active) |
| CN(C(=O)c1ccc(C(C)(C)C)cc1)c1sc2c(c1C#N)CCC(=O)C2 | -42.3% (active) |
| Cc1cc(C)nc(NS(=O)(=O)c2ccc(N/C(N)=N/c3nccc(-c4ccccc4)n3)cc2)n1 | 93.8% |
| O=C(NO)c1ccc(Cn2ccc3c(Nc4ccccc4)ncnc32)cc1 | -61.8% (active) |
| Cc1noc2c(Cc3ccccc3)nn(CC(=O)N/N=C/c3ccc(Br)cc3)c(=O)c12 | 54.6% |
| N#Cc1c(-c2ccc(F)cc2)nc(SCc2ccc([N+](=O)[O-])cc2)nc1N1CCOCC1 | 80.5% |

| SMILES | growth |
| --- | --- |
| COc1ccc(-c2ccc(/C=N/NC(=O)c3[nH]c4ccc(Br)cc4c3-c3ccccc3)s2)cc1 | 44.8% |
| CC1(c2ccccc2)NC(=O)N(CC(=O)Nc2ccc(C(=O)/C=C/c3ccc(Cl)cc3)cc2)C1=O (configuration not stated) | -58.9% (active) |
| O=c1[nH]c2ccccc2cc1CSc1ccc(Nc2nccc(-c3ccc4ccccc4c3)n2)cc1 | 32.9% |
| COC(=O)CC1CC1C1Cc2c(nc(N(C)S(C)(=O)=O)nc2C(C)C)-c2ccc(F)cc21 (configuration not stated) | 66% |
| COc1ccc(CN2[C@H](C(=O)NCCCCCCC(=O)NO)Cc3c([nH]c4ccccc34)[C@H]2C2CC2)cc1 | -68.1% (active) |
| O=C(CSc1nnc(-c2c[nH]c3ccccc23)n1-c1ccccc1)Nc1ccc(C(=O)/C=C/c2cccc([N+](=O)[O-])c2)cc1 | 101% |
| Cc1ccc(NCC(=O)Nn2c(COc3ccccc3)nc3ccccc3c2=O)cc1 | 95.1% |
| C/C(=C\CC/C=C(\C)CC/C=C(\C)CC[C@@H](O)C(C)(C)O)CC/C=C(\C)CC[C@@H](O)C(C)(C)O | 43% |
| CCOC(=O)N/C(=C1/OCCN1C)[P+](c1ccccc1)(c1ccccc1)c1ccccc1 | 89.1% |
| COc1cccc(-c2ccc(/C=N/NC(=O)c3[nH]c4ccc(Br)cc4c3-c3ccccc3)o2)c1 | 24.6% |
| Cn1cc(/C=N/Nc2cccc(Cl)n2)c2ccccc21 | 65.9% |
| O=C(CNc1nc(-c2ccccc2)cs1)Nc1ccc(Cl)cc1[N+](=O)[O-] | -60.6% (active) |
| CCCCCCCCCCCCCCCCCCCC(=O)NCCc1c[nH]c2ccc(OC(=O)CCCC(=O)OCCOOCCOOCCOOCCOOCCOOCCOOCCOOCCOOCCOOCCOOCCOOCCOC)cc12 | 83% |
| COC[C@@H](CC(C)C)N=C1N/C(=C\c2ccc3ncsc3c2)C(=O)N1C | 2.99% (active) |
| COc1ccccc1[C@H]1C(C(=O)c2ccc(O)cc2)C2(N[C@@H]1c1ccccc1)C(=O)Nc1ccc(Br)cc12 (some centres not stated) | 13.6% |
| COc1ccc(C(=O)Nc2ccc(-c3ccc4c(c3)NC(=O)/C4=C\c3ccc[nH]3)cc2)cc1 | -14.7% (active) |
| O=C(Nc1ccncc1)c1ccc(-n2c(=O)[nH]c3ccccc3c2=O)cc1 | 101% |
| O=C(NO)c1ccc(-c2nc3ccc4[nH]ncc4c3c3c2CCCC3)cc1 | 1.77% (active) |
